From PubChem BioAssay (NCI)
Compounds without any hit were thinned out: in the full panel of roughly 83,000, 20% have a hit.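 Values shown are percent growth following 48 h exposure of cells in 96-well plates to a single concentration of compound; below 10 was considered active.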 A number with no mark means an inactive call. Active and inactive are the calls of the source.

What follows are molecules tested on MDA-MB-468 breast (assay: NCI-60 one-dose screen, 48 h (100 = growth as untreated, 0 = no growth, -100 = all killed)). Conditions: 10 µM unless noted.

Row | Structure (SMILES) | growth
1 | O=C(Oc1cccc2ccccc12)c1ccccc1C(=O)c1ccccc1 | 103%
2 | C=C(C)[C@@H]1CC[C@]2(C=O)CC[C@]3(C)[C@H](CC[C@@H]4[C@@]5(C)C/C(=C/c6cccnc6)C(=O)C(C)(C)[C@@H]5CC[C@]43C)[C@@H]12 | 80.4%
3 | O=C1c2c[n+](Cc3ccccc3)ccc2-c2nc3ccccc3c3ccnc1c23 | -59.2% (active)
4 | O=C1OCC2=C1C(c1cccc(Cl)c1)c1cc3c(cc1N2CCO)CCC3 (stereo unspecified) | -9.35% (active)
5 | Clc1ccc2nc(CI)c(CI)nc2c1 | 55.6%
6 | CCCCCCCCCCN(CCCCCCCCCC)CC(=O)c1ccc2cc(Br)c3ccccc3c2c1 | 100%
7 | CC(=O)c1cc2c(N)c(C(=O)Nc3ccccn3)sc2nc1C | 57.3%
8 | COc1ccc2[nH]cc(/C=C3/C(=O)Nc4ccc(Cl)cc43)c2c1 | -10.9% (active)
9 | Cc1cscc(C)c1=S | 72.3%
10 | Cc1c(N2CN3C[C@H](C)N4CN(c5c(C)n(C)n(-c6ccccc6)c5=O)CN5C[C@@H](C)N(C2)C3C54)c(=O)n(-c2ccccc2)n1C (stereo partly specified) | 97.1%
11 | N#Cc1c(-c2cccs2)cc(-c2cccnc2)[nH]c1=O | 101%
12 | CN(C)CC1CCC(CN(C)C)C1=O (stereo unspecified) | 108%
13 | COc1cc(Cl)cc(-c2nn(C(=O)NS(=O)(=O)c3ccccc3)cc2-c2ccncc2)c1 | 89%
14 | O=C1/C=C/[C@@H](O)[C@@H]2C[C@@H](O)C[C@H]2/C=C/CCC[C@H](CCc2ccc3ncccc3c2)O1 | -5.95% (active)
15 | CCCCN(CCCC)CCCN=c1nc2c(c(N)n1-c1ccccc1)c(=S)n(-c1ccccc1)c(=S)n2-c1ccccc1 | -89.9% (active)
16 | CC(=O)c1nc2ccccc2n1CCn1cc(CC(N)C(=O)O)c2ccccc21 (stereo unspecified) | 118%
17 | CS(=O)(=O)c1ccc2c(c1)c1c(n2C(=O)c2ccc(Cl)cc2)CCCC1 | 27.7%
18 | Cc1cc(CO)c(O)c(CO)c1 | 106%

Row | Structure (SMILES) | growth
19 | COC(=O)[C@]12CC[C@@H](C)[C@H](C)[C@@H]1C1=CC[C@@H]3[C@@]4(C)C(c5cnco5)=C[C@@](C)(CO)C4=CC[C@@]3(C)[C@]1(C)CC2 | 17%
20 | COC(=O)[C@@H](Cc1c[nH]c2ccccc12)NC(=O)[C@H](Cc1ccccc1)NCc1ccncc1 | 103%
21 | O=C(/C=C/CN1CCOCC1)Nc1cc2c(Nc3cccc(Cl)c3F)ncnc2cc1OCCOC(F)F | -15.3% (active)
22 | Cc1cc(C)n(C(=O)CSc2nc3sc4c(c3c(=O)n2-c2ccccc2)CCCCC4)n1 | 111%
23 | Cc1ccc(-c2nn(-c3ccccc3)cc2/C=C/C(=O)c2ccc(NC(=O)CCCCCCC(=O)NO)cc2)cc1 | 70.9%
24 | CNc1nc(C)c(-c2nc(Nc3cccc(S(N)(=O)=O)c3)ncc2F)s1 | -38.3% (active)
25 | COC(=O)[C@]12CC[C@@H](C)[C@H](C)[C@@H]1C1=CC[C@@H]3[C@@]4(C)C[C@@H](O)OC[C@](C)(C=O)C4C(=O)C[C@@]3(C)[C@]1(C)CC2 (stereo partly specified) | -0.84% (active)
26 | CCOC(=O)C1=C(CSC(=S)N(C2CCCCC2)C2CCCCC2)N(C)C(=O)NC1c1ccccc1 (stereo unspecified) | 47.3%
27 | NC(=O)Nc1ccc2ncnc(Nc3ccc(Cl)cc3)c2c1 | -7.15% (active)
28 | O[N+]1=CC=CCC1=S.On1ccccc1=S.[Zn] | -75.8% (active)
29 | CCCC1Cc2cc(-n3nc(C)c4c3CC(C)(C)CC4=O)cc(NC3CCC(O)CC3)c2C(=O)N1 (stereo unspecified) | -8.54% (active)
30 | O=C(CCc1nc2sc3c(c2c(=O)[nH]1)CCC3)NCc1cn(-c2ccccc2)nc1-c1ccccc1 | 83.6%
31 | Cn1c2c(Cl)c(Cl)ccc2c2c(C#N)c[nH]c(=O)c21 | 111%
32 | Nc1cccc2cccc(O)c12 | 82.6%
33 | Cc1ccc(S(=O)(=O)n2cc(C(=O)C(=O)N3CCCCC3)c3ccccc32)cc1 | 40.2%
34 | Cc1nccc2c3ccc(OCc4cn(-c5ccc(Br)cc5)nn4)cc3n(CCCc3ccccc3)c12 | 108%
35 | C#C[C@]1(O)CC[C@H]2[C@@H]3CC=C4c5nc(Nc6ccccn6)sc5CC[C@]4(C)[C@H]3CC[C@@]21C | 14.2%
36 | Cn1cc(-c2nc(-c3cn(C)c4ncccc34)cs2)c2cc(F)ccc21 | -8.46% (active)
